Experimental data as given in PubChem BioAssay.
Active and inactive are the calls of the source.

What was measured:
[1] = optical density shifts of acrAB sulA E. coli – strain DRC41, OD650, 48 h, E. coli filamentation inducer project, primary screen (AID 1152); details: higher = more signal, called active from +8 up or from −8 down;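 further: E. coli MC1000 strain DRC41 lacking acrAB efflux pump and sulA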
[2] = probe aLefty1 binding on compound microarray – biochemical, small-molecule microarray, 635/667 nm fluorescence, primary screen (AID 1153); details: higher = more signal;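 further: score merges spot fluorescence with signal-to-noise ratio from the scanned slide images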
[3] = plasmodial surface anion channel blockers, osmotic lysis – cell-based, P. falciparum Indochina, OD700, 1 h, primary screen (AID 1154); details: P. falciparum Indochina infected RBC osmotic lysis, higher = more signal, called active from +8 up or from −8 down
[4] = plasmodial surface anion channel blockers, osmotic lysis – cell-based, P. falciparum Indochina, OD700, 2 h, primary screen (AID 1155);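 further: lysis reports solute entry through the parasite surface anion channel PSAC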; details: P. falciparum Indochina infected erythrocytes, higher = more signal, called active from +8 up or from −8 down
[5] = changes in parasitized red cell lysis, either direction – P. falciparum Indochina, OD700, 3 h, PSAC antagonist project, primary screen (AID 1156); details: P. falciparum-infected erythrocytes, osmotic lysis, higher = more signal, called active from +8 up or from −8 down
[6] = plasmodial surface anion channel blockers, osmotic lysis – cell-based, P. falciparum Indochina, OD700, 18 h, primary screen (AID 1157); details: P. falciparum Indochina infected erythrocytes, osmotic lysis OD700, 18 h; higher = more signal, called active from +8 up or from −8 down
[7] = S6 kinase pathway phospho-S6 level changes – cell-based, A549, cytoblot, luminescence, serum-stimulated, primary screen (AID 1158); details: 5 h, higher = more signal;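 further: serum-stimulated A549 lung adenocarcinoma cells; signal is phosphorylated S6 detected by cytoblot immunostaining with HRP secondary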
[8] = molecular target: NADPH oxidase 2 (Homo sapiens) (UniProt P04839); assay: compounds shifting NOX2 Amplex Red fluorescence – cell-based, HEK293-NOX2, PMA-stimulated, NOX inhibitor project, primary screen (AID 1159); details: 45 min, higher = more signal, called active from +8 up or from −8 down; further: test concentration not given here
[9] = molecular target: NADPH oxidase 4 (Homo sapiens) (UniProt Q9NPH5); assay: compounds shifting NOX4 Amplex Red fluorescence – cell-based, HEK293-NOX4, tetracycline-induced, NOX inhibitor project, primary screen (AID 1160); details: HEK293-NOX4, Amplex Red H2O2 fluorescence, 45 min; higher = more signal, called active from +8 up or from −8 down
[10] = molecular target: NADPH oxidase 5 (Homo sapiens) (UniProt Q96PH1); assay: compounds shifting NOX5 Amplex Red fluorescence – cell-based, HEK293-NOX5, NOX inhibitor project, primary screen (AID 1161); details: HEK293-NOX5, ionomycin, 45 min, higher = more signal
[11] = compound effects on lung adenocarcinoma cell viability – A549, calcein-AM fluorescence, 48 h, basal, profiling panel (AID 1162); details: higher = more signal; further: test concentration not given here
[12] = compound effects on differentiated 3T3-L1 adipocyte viability – cell-based, 3T3-L1 adipocytes, calcein-AM fluorescence, 48 h, basal, profiling panel (AID 1163); details: 3T3-L1 adipocytes viability, higher = more signal; further: test concentration not given here
[13] = compound effects on hepatocellular carcinoma cell viability – HepG2, calcein-AM fluorescence, 48 h, basal, profiling panel (AID 1164); details: higher = more signal; further: test concentration not given here
[14] = compound effects on multiple myeloma cell viability – MM1S, calcein-AM fluorescence, 48 h, basal, profiling panel (AID 1165); details: higher = more signal;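 further: viability of MM1S multiple myeloma cells under basal unstimulated conditions; test concentration not given here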
[15] = calcein-AM signal in unstimulated myeloma cells – cell-based, calcein-AM fluorescence, 48 h, PK04 Diversity Set, profiling panel (AID 1166); details: RPMI8226 myeloma viability, higher = more signal;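 further: cells grown under basal conditions without added stimulus; test concentration not given here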
[16] = JC-1 mitochondrial signal, unstimulated HepG2 cells – cell-based, JC-1 fluorescence, 24 h, 100 nL compound, profiling panel (AID 1167); details: HepG2 mitochondrial potential, higher = more signal; further: test concentration not given here
[17] = JC-1 mitochondrial signal, unstimulated adipocytes – cell-based, JC-1 fluorescence, 3T3-L1 adipocytes, 24 h, 100 nL compound, profiling panel (AID 1168); details: JC-1 mitochondrial fluorescence, higher = more signal, called active from +8 up or from −8 down; further: test concentration not given here
[18] = JC-1 mitochondrial signal, unstimulated myeloma cells – cell-based, JC-1 fluorescence, RPMI8226, 24 h, 100 nL compound, profiling panel (AID 1169); details: JC-1 mitochondrial potential fluorescence, higher = more signal; further: test concentration not given here
[19] = JC-1 mitochondrial signal, unstimulated MM1S myeloma – cell-based, JC-1 fluorescence, 24 h, 100 nL compound, profiling panel (AID 1170); details: MM1S mitochondrial potential, higher = more signal; further: test concentration not given here
[20] = resazurin metabolic signal in A549 cells – cell-based, resazurin fluorescence, 24 h, PK04 Diversity Set, profiling panel (AID 1171); details: A549 viability, higher = more signal, called active from +8 up or from −8 down; further: test concentration not given here

Chain of NADPH oxidase 2 (Homo sapiens) (P04839 whole entry, looked up): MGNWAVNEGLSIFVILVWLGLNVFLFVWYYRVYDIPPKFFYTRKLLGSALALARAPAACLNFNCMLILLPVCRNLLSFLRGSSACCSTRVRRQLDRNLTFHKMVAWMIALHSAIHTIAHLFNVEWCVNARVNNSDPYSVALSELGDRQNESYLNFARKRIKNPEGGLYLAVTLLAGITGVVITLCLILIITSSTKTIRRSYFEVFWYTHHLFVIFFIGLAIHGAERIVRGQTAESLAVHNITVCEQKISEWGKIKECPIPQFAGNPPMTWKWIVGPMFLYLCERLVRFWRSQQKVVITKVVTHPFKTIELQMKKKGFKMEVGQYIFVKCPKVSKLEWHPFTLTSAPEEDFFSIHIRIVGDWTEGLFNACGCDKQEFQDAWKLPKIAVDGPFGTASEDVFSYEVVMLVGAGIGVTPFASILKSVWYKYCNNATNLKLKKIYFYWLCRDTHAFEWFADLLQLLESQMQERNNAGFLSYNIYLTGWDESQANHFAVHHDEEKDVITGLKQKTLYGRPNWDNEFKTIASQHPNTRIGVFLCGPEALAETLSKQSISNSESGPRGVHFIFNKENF
Chain of NADPH oxidase 5 (Homo sapiens) (Q96PH1 whole entry, looked up): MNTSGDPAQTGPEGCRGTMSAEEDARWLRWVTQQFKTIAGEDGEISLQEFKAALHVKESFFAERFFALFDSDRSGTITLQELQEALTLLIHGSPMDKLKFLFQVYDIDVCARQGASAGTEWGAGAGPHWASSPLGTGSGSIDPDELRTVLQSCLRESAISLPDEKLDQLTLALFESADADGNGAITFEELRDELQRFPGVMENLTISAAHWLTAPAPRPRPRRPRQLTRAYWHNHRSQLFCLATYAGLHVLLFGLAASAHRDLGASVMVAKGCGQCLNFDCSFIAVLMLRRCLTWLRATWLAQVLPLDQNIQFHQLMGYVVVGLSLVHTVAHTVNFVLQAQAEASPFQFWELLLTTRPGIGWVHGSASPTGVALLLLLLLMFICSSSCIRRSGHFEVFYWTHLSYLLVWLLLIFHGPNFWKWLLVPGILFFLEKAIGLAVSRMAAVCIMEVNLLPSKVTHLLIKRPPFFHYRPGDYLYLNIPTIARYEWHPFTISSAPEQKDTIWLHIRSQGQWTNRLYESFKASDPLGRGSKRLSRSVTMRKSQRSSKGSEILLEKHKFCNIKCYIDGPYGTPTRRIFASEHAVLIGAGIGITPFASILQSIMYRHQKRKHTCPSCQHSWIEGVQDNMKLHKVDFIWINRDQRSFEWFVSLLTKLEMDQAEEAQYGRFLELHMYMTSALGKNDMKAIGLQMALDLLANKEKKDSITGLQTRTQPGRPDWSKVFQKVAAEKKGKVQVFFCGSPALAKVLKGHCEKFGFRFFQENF
Chain of NADPH oxidase 4 (Homo sapiens) (Q9NPH5 whole entry, looked up): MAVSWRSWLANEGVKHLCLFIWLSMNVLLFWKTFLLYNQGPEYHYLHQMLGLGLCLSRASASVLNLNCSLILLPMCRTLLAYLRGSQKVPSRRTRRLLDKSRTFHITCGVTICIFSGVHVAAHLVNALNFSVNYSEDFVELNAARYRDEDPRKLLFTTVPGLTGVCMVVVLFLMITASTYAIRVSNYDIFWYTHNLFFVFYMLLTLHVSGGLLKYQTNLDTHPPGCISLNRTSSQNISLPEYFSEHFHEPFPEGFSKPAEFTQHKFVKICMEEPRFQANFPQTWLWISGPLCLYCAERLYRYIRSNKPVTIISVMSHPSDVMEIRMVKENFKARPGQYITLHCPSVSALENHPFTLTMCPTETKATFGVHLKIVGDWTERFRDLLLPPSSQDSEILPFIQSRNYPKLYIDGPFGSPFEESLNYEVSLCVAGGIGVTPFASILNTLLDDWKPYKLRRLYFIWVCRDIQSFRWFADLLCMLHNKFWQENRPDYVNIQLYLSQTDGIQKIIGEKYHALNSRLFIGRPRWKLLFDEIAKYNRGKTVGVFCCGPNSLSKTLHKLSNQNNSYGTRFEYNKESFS

Structure (SMILES)	z-score [1]	composite z-score [2]	z-score [3]	z-score [4]	z-score [5]	z-score [6]	z-score [7]	z-score [8]	z-score [9]	z-score [10]	z-score [11]	z-score [12]	z-score [13]	z-score [14]	z-score [15]	z-score [16]	z-score [17]	z-score [18]	z-score [19]	z-score [20]
CCCC[C@H]1C[C@@H]1[C@@H]1N(P(=O)(c2ccccc2)c2ccccc2)C[C@@](O)(c2ccccc2)CC12CC2	-1.84 (inactive)	0.404	2.07 (inactive)	1.07 (inactive)	0.425 (inactive)	1.55 (inactive)	-0.443	-0.476 (inactive)	-0.925 (inactive)	-2.1	-3.9	-0.228	-5.35	-3.29	-4.7	-2.84	-0.556 (inactive)	-0.917	-2.78	4.58 (inactive)
C=CC[C@]1(C(N)=O)N=C(c2ccc(OCCCO)cc2)O[C@H]1c1ccccc1	-0.0378 (inactive)	-0.0057	6.38 (inactive)	1.44 (inactive)	0.99 (inactive)	0.765 (inactive)	-0.039	0.737 (inactive)	0.676 (inactive)	0.145	0.354	0.464	-0.717	-0.519	-0.111	-0.579	-1.09 (inactive)	-0.414	0.13	-0.0187 (inactive)
NC(=O)NCC#Cc1ccc2c(c1)[C@]1(C(=O)N2)[C@H](C(=O)O)[C@H]2C(=O)O[C@H](c3ccccc3)[C@H](c3ccccc3)N2[C@@H]1c1ccc(O)cc1	-1.29 (inactive)	0.642	0.141 (inactive)	0.0468 (inactive)	-0.357 (inactive)	0.27 (inactive)	-0.603	1.17 (inactive)	-0.399 (inactive)	-0.349	0.715	0.407	0.611	-0.944	0.0565	-1.43	-1.56 (inactive)	0.123	0.126	1.22 (inactive)
O=C1OCCC=C[C@H]2OC34C=CCN(Cn5nnc6ccccc65)C(=O)[C@H]3N(CCO)C(=O)[C@@H]4C12 (stereo not given in full)	1.41 (inactive)	-0.147	1.03 (inactive)	0.793 (inactive)	1.08 (inactive)	0.601 (inactive)	-0.18	1.55 (inactive)	1.22 (inactive)	1.73	-0.679	0.432	-0.556	0.897	-1.08	-0.298	0.756 (inactive)	0.42	-0.0431	0.293 (inactive)
OCCCC1=CC(C2CC2)N(Cc2cccc(OC(F)(F)F)c2)CC1 (stereo not given)	-0.469 (inactive)	-0.0813	1.82 (inactive)	0.539 (inactive)	0.982 (inactive)	0.675 (inactive)	0.473	-1.2 (inactive)	-0.822 (inactive)	-1.48	-0.346	0.643	0.43	-0.522	0.0997	0.64	0.319 (inactive)	0.48	0.572	1.83 (inactive)
COc1ccc(NC(=O)O[C@H]2[C@H](OC(=O)c3cc4ccccc4[nH]3)[C@@H](OC(=O)c3cc4ccccc4[nH]3)[C@@H](OC)O[C@@H]2CO)cc1	0.799 (inactive)	-0.0529	2.35 (inactive)	-0.529 (inactive)	0.52 (inactive)	-0.955 (inactive)	1.22	-3.65 (inactive)	-1.18 (inactive)	-4.46	0.349	0.203	0.825	-0.699	0.422	0.923	1.93 (inactive)	0.168	-0.117	-1.92 (inactive)
C[N+](C)(C)CCCCCCNC(=O)[C@H]1C[C@H]2C(=O)N[C@@H](Cc3ccccc3)C(=O)N2[C@H]1c1cccc(OCCO)c1	0.123 (inactive)	0.222	10.3 (active)	1.48 (inactive)	-1.42 (inactive)	0.719 (inactive)	-0.62	1.78 (inactive)	0.576 (inactive)	1.13	-0.344	-1.04	-0.695	0.245	0.517	-1.25	-0.371 (inactive)	-0.186	-0.545	0.568 (inactive)
N#Cc1ccc(C(O)C2C=CC3C(=O)N(c4ccccc4)C(=O)C3N2Nc2ccccc2F)cc1 (stereo not given)	0.55 (inactive)	0.149	3.98 (inactive)	-0.245 (inactive)	-0.246 (inactive)	-0.616 (inactive)	0.179	-1.82 (inactive)	-3.54 (inactive)	-2.02	0.545	-1.05	-0.245	0.755	-0.406	-0.776	-0.872 (inactive)	0.585	-0.0841	0.0801 (inactive)
O=C1N(CCS(=O)(=O)c2ccccc2)c2ccccc2[C@@H]2OC(c3ccc(OCCCO)cc3)=N[C@]12Cc1ccccc1	0.0442 (inactive)	-0.081	30.9 (active)	24.6 (active)	2.85 (inactive)	6.38 (inactive)	2.01	-2.55 (inactive)	0.645 (inactive)	-1.18	0.661	1.33	0.993	-2.75	-1.58	0.637	2.24 (inactive)	-0.407	-0.989	-2.13 (inactive)
COC(=O)C(CC#Cc1ccc2c(c1)[C@]1(C(=O)N2)[C@H](c2ccccc2OCCO)N2[C@H](c3ccccc3)[C@H](c3ccccc3)OC(=O)[C@H]2[C@@H]1C(=O)O)C(=O)OC	0.456 (inactive)	0.169	4.94 (inactive)	0.569 (inactive)	-7.69 (inactive)	-0.0236 (inactive)	-0.13	1.79 (inactive)	-0.0833 (inactive)	0.036	1.45	0.0879	1.38	-2.37	-2.41	1.11	-0.847 (inactive)	-0.214	-0.197	0.917 (inactive)
[N-]=[N+]=NCc1ccccc1[C@@H]1OC(c2ccc(OCCCO)cc2)=N[C@]1(CCS(=O)(=O)c1ccccc1)C(=O)N1CCOCC1	1.79 (inactive)	0.533	26.1 (active)	12.5 (active)	3.79 (inactive)	0.45 (inactive)	1.88	1.21 (inactive)	1.18 (inactive)	1.2	0.761	1.96	0.502	0.191	-1.6	2.29	0.78 (inactive)	-0.356	-0.412	0.218 (inactive)
COc1ccc(-c2cc3c(c(Cc4ccccc4)n2)[Si](C(C)C)(C(C)C)OC3)cn1	-1.28 (inactive)	-0.0099	2.28 (inactive)	0.139 (inactive)	-0.709 (inactive)	0.408 (inactive)	0.0758	-1.62 (inactive)	-0.121 (inactive)	-2.02	-0.103	-0.19	0.147	-0.494	-1.37	-0.914	-1.19 (inactive)	-0.346	0.488	2.17 (inactive)
CC(CO)N1C(=O)[C@@H]2C3C(=O)OCCC/C=C\[C@H]3OC23C=CCN(CCN2CCOCC2)C(=O)[C@@H]13 (stereo not given in full)	0.253 (inactive)	-0.348	0.901 (inactive)	0.0448 (inactive)	1.7 (inactive)	0.01 (inactive)	0.0058	0.238 (inactive)	-0.398 (inactive)	1.05	-0.31	-0.414	0.755	1.92	0.435	0.559	-0.109 (inactive)	0.357	-1.07	-0.7 (inactive)
COc1ccc([C@H]2C[C@H]3C(I)=C[C@@H]2C(=O)[C@]32CO2)cc1	0.794 (inactive)	-0.28	0.524 (inactive)	0.0528 (inactive)	0.255 (inactive)	-0.0393 (inactive)	0.759	-0.546 (inactive)	-0.298 (inactive)	-0.974	-0.87	0.698	-0.856	-3.23	-2.81	-0.22	0.315 (inactive)	-0.474	-0.967	0.46 (inactive)
CN(C)CCCCCCNC(=O)[C@@H]1C[C@@H]2C(=O)N3CCC[C@H]3C(=O)N2[C@@H]1c1ccc(O)cc1	1.12 (inactive)	0.457	0.974 (inactive)	-1.24 (inactive)	1.09 (inactive)	-1.93 (inactive)	1.12	-0.245 (inactive)	-0.176 (inactive)	0.884	1.26	1.09	0.773	0.581	-0.586	1.06	0.342 (inactive)	-0.689	-0.78	-0.908 (inactive)
COC(=O)[C@@]1(CCC(=O)OC(C)(C)C)N=C(c2ccc(OCCCO)cc2)O[C@H]1c1ccccc1	-1.12 (inactive)	-0.009	26 (active)	14.9 (active)	2.32 (inactive)	1.89 (inactive)	0.197	-2.39 (inactive)	-0.204 (inactive)	-2.57	-1.68	0.673	-0.968	-2.83	-2.83	-2.01	-0.306 (inactive)	-1.1	0.558	-1.8 (inactive)
O=C1NC(=O)C2C1C=CC(C(O)C1CC=CCC1)N2Nc1ccccn1 (stereo not given)	-0.629 (inactive)	-0.0172	-0.158 (inactive)	-0.0567 (inactive)	0.0677 (inactive)	0.288 (inactive)	-0.259	-2.27 (inactive)	-2.52 (inactive)	-1.61	-0.905	-0.635	1.06	0.0581	-0.362	-0.265	-0.147 (inactive)	-0.074	-0.642	-1.44 (inactive)
CN(C)CCCCNC(=O)[C@@H]1C[C@@H]2C(=O)N[C@@H](CCCCN)C(=O)N2[C@@H]1c1ccc(O)cc1	0.928 (inactive)	0.129	1.93 (inactive)	1.43 (inactive)	-0.079 (inactive)	1.16 (inactive)	0.297	1.42 (inactive)	1.28 (inactive)	0.81	0.48	-1.51	0.377	-0.388	0.473	-1.58	0.627 (inactive)	-0.836	-1.29	0.0719 (inactive)
